In article PMC11006913 one finds binding signal data, which are given here for 30 sequences.

Common to all, as to test: PBM; 200 nM protein, PBS
Details in all cases: dsDNA, one strand shown

Experiment [1] addresses SHOX (Homo sapiens, UniProt O15266 103-189).
The target of experiment [2] is SHOX (Homo sapiens, UniProt O15266 103-189, R173C).
The target in experiment [3] is CRX (Homo sapiens, UniProt O43186 26-111).
The target of experiment [4] is NKX3-2 (Homo sapiens, UniProt P78367 192-278, P234S).
For experiment [5], the target named is NKX3-2 (Homo sapiens, UniProt P78367 192-278).
Experiment [6] concerns the target CRX (Homo sapiens, UniProt O43186 26-111, R41L).
Experiment [7] addresses VAX1 (Homo sapiens, UniProt Q5SQQ9 86-172).
Experiment [8] concerns the target VAX1 (Homo sapiens, UniProt Q5SQQ9 86-172, K157R).
The target in experiment [9] is VAX1 (Homo sapiens, UniProt Q5SQQ9 86-172, T142I).
VAX1 (Homo sapiens, UniProt Q5SQQ9 86-172, T142I), sequence (Q5SQQ9 86-172 T142I): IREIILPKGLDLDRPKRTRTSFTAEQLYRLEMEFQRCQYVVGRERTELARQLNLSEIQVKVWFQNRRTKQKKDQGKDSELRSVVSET

VAX1 (Homo sapiens, UniProt Q5SQQ9 86-172), sequence (Q5SQQ9 86-172): as the sequence (Q5SQQ9 86-172 T142I) above, with I57T counted along it
VAX1 (Homo sapiens, UniProt Q5SQQ9 86-172, K157R), sequence (Q5SQQ9 86-172 K157R): as the sequence (Q5SQQ9 86-172 T142I) above, with I57T, K72R counted along it
SHOX (Homo sapiens, UniProt O15266 103-189), sequence (O15266 103-189): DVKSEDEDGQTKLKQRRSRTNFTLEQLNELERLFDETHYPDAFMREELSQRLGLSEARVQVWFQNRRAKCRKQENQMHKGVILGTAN
SHOX (Homo sapiens, UniProt O15266 103-189, R173C), sequence (O15266 103-189 R173C): as the sequence (O15266 103-189) above, with R71C counted along it
NKX3-2 (Homo sapiens, UniProt P78367 192-278, P234S), sequence (P78367 192-278 P234S): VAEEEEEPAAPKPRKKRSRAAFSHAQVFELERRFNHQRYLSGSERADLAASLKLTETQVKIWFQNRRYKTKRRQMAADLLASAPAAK
CRX (Homo sapiens, UniProt O43186 26-111, R41L), sequence (O43186 26-111 R41L): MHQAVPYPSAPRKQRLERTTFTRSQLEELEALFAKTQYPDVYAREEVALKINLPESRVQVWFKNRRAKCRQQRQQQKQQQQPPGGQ
NKX3-2 (Homo sapiens, UniProt P78367 192-278), sequence (P78367 192-278): as the sequence (P78367 192-278 P234S) above, with S43P counted along it
CRX (Homo sapiens, UniProt O43186 26-111), sequence (O43186 26-111): as the sequence (O43186 26-111 R41L) above, with L16R counted along it

In the case of CGCAGCCG, the binding signal is 7.02 upbm affinity estimate (log intensity, higher = more binding, comparable within an allelic series) in experiment [1] and 7.12 upbm affinity estimate (log intensity, higher = more binding, comparable within an allelic series) in [2].

As for ACCTGAGG, the binding signal in [1] was 7.18 upbm affinity estimate (log intensity, higher = more binding, comparable within an allelic series); in experiment [2], 7.27 upbm affinity estimate (log intensity, higher = more binding, comparable within an allelic series).

Take AGGTCCCC: the binding signal was 7.19 upbm affinity estimate (log intensity, higher = more binding, comparable within an allelic series) in [1] and 7.17 upbm affinity estimate (log intensity, higher = more binding, comparable within an allelic series) in experiment [2].

On to CCCAGCGA, for which the binding signal is 7.15 upbm affinity estimate (log intensity, higher = more binding, comparable within an allelic series) in [1] and 7.2 upbm affinity estimate (log intensity, higher = more binding, comparable within an allelic series) in experiment [2].

Turning to CCAAACGG, the binding signal was 7.11 upbm affinity estimate (log intensity, higher = more binding, comparable within an allelic series) in experiment [1] and 7.21 upbm affinity estimate (log intensity, higher = more binding, comparable within an allelic series) in experiment [2].

Consider GCCCAAGC, for which the binding signal was 7.26 upbm affinity estimate (log intensity, higher = more binding, comparable within an allelic series) in [1] and 7.23 upbm affinity estimate (log intensity, higher = more binding, comparable within an allelic series) in [2].

Take CCCACTCG: the binding signal in experiment [1] was 7.04 upbm affinity estimate (log intensity, higher = more binding, comparable within an allelic series); in experiment [2], 7.12 upbm affinity estimate (log intensity, higher = more binding, comparable within an allelic series).

Take CCGGCGTC: the binding signal is 7.01 upbm affinity estimate (log intensity, higher = more binding, comparable within an allelic series) in [1] and 7.17 upbm affinity estimate (log intensity, higher = more binding, comparable within an allelic series) in [2].

On to AATTCTGA, for which, in experiment [3], the binding signal is 10 upbm affinity estimate (log intensity, higher = more binding, comparable within an allelic series).

Consider CGGCCTCC, for which the binding signal in [1] is 6.98 upbm affinity estimate (log intensity, higher = more binding, comparable within an allelic series); in experiment [2] it was 7.08 upbm affinity estimate (log intensity, higher = more binding, comparable within an allelic series).

Turning to AATTAGGC, the binding signal is 11.6 upbm affinity estimate (log intensity, higher = more binding, comparable within an allelic series) in experiment [1] and 9.07 upbm affinity estimate (log intensity, higher = more binding, comparable within an allelic series) in experiment [2].

Turning to CCGCGCCA, the binding signal is 7.12 upbm affinity estimate (log intensity, higher = more binding, comparable within an allelic series) in [1] and 7.11 upbm affinity estimate (log intensity, higher = more binding, comparable within an allelic series) in experiment [2].

As for CGGGCGTC, the binding signal in [1] is 7.36 upbm affinity estimate (log intensity, higher = more binding, comparable within an allelic series); in experiment [2], 7.21 upbm affinity estimate (log intensity, higher = more binding, comparable within an allelic series); in [4], 10.6 upbm affinity estimate (log intensity, higher = more binding, comparable within an allelic series); in experiment [5], 10.5 upbm affinity estimate (log intensity, higher = more binding, comparable within an allelic series).

Consider CCTCGGAG, for which the binding signal in [1] is 7.14 upbm affinity estimate (log intensity, higher = more binding, comparable within an allelic series); in [2], 7.17 upbm affinity estimate (log intensity, higher = more binding, comparable within an allelic series).

Turning to CCAGTTTA, the binding signal in experiment [1] is 8.2 upbm affinity estimate (log intensity, higher = more binding, comparable within an allelic series); in experiment [2], 7.55 upbm affinity estimate (log intensity, higher = more binding, comparable within an allelic series).

Regarding GCGGCGGA, the binding signal is 7.1 upbm affinity estimate (log intensity, higher = more binding, comparable within an allelic series) in experiment [1] and 7.11 upbm affinity estimate (log intensity, higher = more binding, comparable within an allelic series) in experiment [2].

For the sequence GCTAATAC, the binding signal in [1] is 9.1 upbm affinity estimate (log intensity, higher = more binding, comparable within an allelic series); in experiment [6], 10.9 upbm affinity estimate (log intensity, higher = more binding, comparable within an allelic series).

On to CTCCGCCA, for which the binding signal in [1] was 7.21 upbm affinity estimate (log intensity, higher = more binding, comparable within an allelic series); in [2], 7.21 upbm affinity estimate (log intensity, higher = more binding, comparable within an allelic series).

As for GCATGGCC, the binding signal in experiment [1] is 7.2 upbm affinity estimate (log intensity, higher = more binding, comparable within an allelic series); in experiment [2], 7.2 upbm affinity estimate (log intensity, higher = more binding, comparable within an allelic series).

For the sequence CCAATCAC, the binding signal in experiment [1] was 8.6 upbm affinity estimate (log intensity, higher = more binding, comparable within an allelic series); in [2], 7.61 upbm affinity estimate (log intensity, higher = more binding, comparable within an allelic series); in [7] it was 8.98 upbm affinity estimate (log intensity, higher = more binding, comparable within an allelic series); in [8], 8.89 upbm affinity estimate (log intensity, higher = more binding, comparable within an allelic series).

For GACAGCCC, the binding signal in [1] is 7.16 upbm affinity estimate (log intensity, higher = more binding, comparable within an allelic series); in experiment [2] it was 7.16 upbm affinity estimate (log intensity, higher = more binding, comparable within an allelic series).

CGGTTGCC: the binding signal in experiment [1] was 7.18 upbm affinity estimate (log intensity, higher = more binding, comparable within an allelic series); in [2], 7.25 upbm affinity estimate (log intensity, higher = more binding, comparable within an allelic series).

For CCGGATGC, the binding signal in experiment [1] is 6.64 upbm affinity estimate (log intensity, higher = more binding, comparable within an allelic series); in [2], 7.08 upbm affinity estimate (log intensity, higher = more binding, comparable within an allelic series); in experiment [7], 6.72 upbm affinity estimate (log intensity, higher = more binding, comparable within an allelic series); in experiment [9] it was 6.89 upbm affinity estimate (log intensity, higher = more binding, comparable within an allelic series); in experiment [8], 6.77 upbm affinity estimate (log intensity, higher = more binding, comparable within an allelic series).

On to CCGAGGGA, for which the binding signal was 7.05 upbm affinity estimate (log intensity, higher = more binding, comparable within an allelic series) in experiment [1]; 7.2 upbm affinity estimate (log intensity, higher = more binding, comparable within an allelic series) in experiment [2]; 7.35 upbm affinity estimate (log intensity, higher = more binding, comparable within an allelic series) in experiment [7]; 7.23 upbm affinity estimate (log intensity, higher = more binding, comparable within an allelic series) in experiment [9]; 7.35 upbm affinity estimate (log intensity, higher = more binding, comparable within an allelic series) in [8].

Take GGCTGGCA: the binding signal was 7.2 upbm affinity estimate (log intensity, higher = more binding, comparable within an allelic series) in [1] and 7.13 upbm affinity estimate (log intensity, higher = more binding, comparable within an allelic series) in experiment [2].

Consider CCTGAGAG, for which the binding signal was 7.19 upbm affinity estimate (log intensity, higher = more binding, comparable within an allelic series) in experiment [1] and 7.25 upbm affinity estimate (log intensity, higher = more binding, comparable within an allelic series) in experiment [2].

As to GCCTGCCA, the binding signal in experiment [1] was 7.25 upbm affinity estimate (log intensity, higher = more binding, comparable within an allelic series); in [2], 7.26 upbm affinity estimate (log intensity, higher = more binding, comparable within an allelic series).

Regarding ACCCGGAC, the binding signal in [1] was 7.09 upbm affinity estimate (log intensity, higher = more binding, comparable within an allelic series); in experiment [2] it was 7.17 upbm affinity estimate (log intensity, higher = more binding, comparable within an allelic series).

Regarding GCCTATTA, the binding signal in [1] was 10.8 upbm affinity estimate (log intensity, higher = more binding, comparable within an allelic series); in experiment [2], 8.45 upbm affinity estimate (log intensity, higher = more binding, comparable within an allelic series).

For the sequence CCCCTTCC, the binding signal was 7.19 upbm affinity estimate (log intensity, higher = more binding, comparable within an allelic series) in experiment [1] and 7.03 upbm affinity estimate (log intensity, higher = more binding, comparable within an allelic series) in experiment [2].
